Test results as given in ChEMBL document CHEMBL1961873, “Compounds: GSK PKIS; Assays: Nanosyn kinase panel” (2012).

What was measured:
[1] = biological target: Dual specificity protein kinase CLK3 (Homo sapiens) (UniProt P49761); conditions: at 1 µM;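 also: each value is the mean inhibition of CLK3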
[2] = biological target: Dual specificity tyrosine-phosphorylation-regulated kinase 1A (Homo sapiens) (UniProt Q13627); conditions: at 0.1 µM
[3] = biological target: Dual specificity tyrosine-phosphorylation-regulated kinase 1A (Homo sapiens) (UniProt Q13627); conditions: at 1 µM
[4] = biological target: Dual specificity tyrosine-phosphorylation-regulated kinase 1B (Homo sapiens) (UniProt Q9Y463); conditions: at 0.1 µM
[5] = biological target: Dual specificity tyrosine-phosphorylation-regulated kinase 1B (Homo sapiens) (UniProt Q9Y463); conditions: at 1 µM
[6] = biological target: T1, Dual specificity tyrosine-phosphorylation-regulated kinase 2 (Homo sapiens) (UniProt Q92630); conditions: at 0.1 µM
T1 sequence (whole entry): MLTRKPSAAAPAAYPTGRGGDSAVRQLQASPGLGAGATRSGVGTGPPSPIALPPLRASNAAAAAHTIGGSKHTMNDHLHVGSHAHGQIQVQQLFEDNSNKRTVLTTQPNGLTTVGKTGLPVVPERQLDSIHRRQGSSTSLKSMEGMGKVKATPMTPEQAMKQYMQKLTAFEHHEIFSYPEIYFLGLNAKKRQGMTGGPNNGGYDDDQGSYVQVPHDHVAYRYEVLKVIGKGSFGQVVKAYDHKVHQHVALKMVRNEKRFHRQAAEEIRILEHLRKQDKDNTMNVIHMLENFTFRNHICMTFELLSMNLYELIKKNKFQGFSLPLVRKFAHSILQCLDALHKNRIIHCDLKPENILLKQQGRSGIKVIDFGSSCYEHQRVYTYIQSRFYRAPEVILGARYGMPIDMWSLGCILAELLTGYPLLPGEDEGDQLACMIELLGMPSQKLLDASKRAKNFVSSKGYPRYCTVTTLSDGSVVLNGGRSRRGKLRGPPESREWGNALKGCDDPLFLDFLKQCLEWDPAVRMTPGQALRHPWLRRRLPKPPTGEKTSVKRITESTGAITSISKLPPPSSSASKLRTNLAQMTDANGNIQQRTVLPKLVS

[7] = biological target: T1, Dual specificity tyrosine-phosphorylation-regulated kinase 2 (Homo sapiens); conditions: at 1 µM
[8] = biological target: Glycogen synthase kinase-3 alpha (Homo sapiens) (UniProt P49840); conditions: at 0.1 µM
[9] = biological target: Glycogen synthase kinase-3 alpha (Homo sapiens) (UniProt P49840); conditions: at 1 µM
[10] = biological target: Glycogen synthase kinase-3 beta (Homo sapiens) (UniProt P49841); conditions: at 0.1 µM;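 also: values are mean percent inhibition of GSK3B activity, from the GSK Published Kinase Inhibitor Set (PKIS) screening dataset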
Chain of Glycogen synthase kinase-3 beta (Homo sapiens) (P49841 whole entry, looked up): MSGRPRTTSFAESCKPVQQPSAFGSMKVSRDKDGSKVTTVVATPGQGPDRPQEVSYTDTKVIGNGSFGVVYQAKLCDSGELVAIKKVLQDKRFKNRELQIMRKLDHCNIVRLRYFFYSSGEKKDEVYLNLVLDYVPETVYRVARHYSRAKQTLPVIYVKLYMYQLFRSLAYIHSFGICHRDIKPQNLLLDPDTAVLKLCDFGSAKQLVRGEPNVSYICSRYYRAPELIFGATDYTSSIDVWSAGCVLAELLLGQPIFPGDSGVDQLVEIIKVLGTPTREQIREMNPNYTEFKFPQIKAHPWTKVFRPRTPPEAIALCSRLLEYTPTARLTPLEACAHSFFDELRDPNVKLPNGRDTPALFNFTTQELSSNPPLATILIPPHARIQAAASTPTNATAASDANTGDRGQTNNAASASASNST

Chain of Glycogen synthase kinase-3 alpha (Homo sapiens) (P49840 2-483 limits assumed): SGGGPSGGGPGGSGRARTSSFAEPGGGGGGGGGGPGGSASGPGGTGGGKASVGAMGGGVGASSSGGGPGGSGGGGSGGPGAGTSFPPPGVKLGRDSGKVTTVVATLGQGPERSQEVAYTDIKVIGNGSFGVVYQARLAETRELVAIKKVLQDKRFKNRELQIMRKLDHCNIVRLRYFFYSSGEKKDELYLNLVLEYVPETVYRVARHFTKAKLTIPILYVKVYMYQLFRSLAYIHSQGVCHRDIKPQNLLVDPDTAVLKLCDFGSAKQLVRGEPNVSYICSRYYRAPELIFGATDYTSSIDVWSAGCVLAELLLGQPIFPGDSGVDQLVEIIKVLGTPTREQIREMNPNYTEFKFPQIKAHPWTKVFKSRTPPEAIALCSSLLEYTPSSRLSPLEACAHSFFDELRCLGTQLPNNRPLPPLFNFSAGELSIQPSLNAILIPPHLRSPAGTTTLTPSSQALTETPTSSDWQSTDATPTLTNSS
Chain of Dual specificity protein kinase CLK3 (Homo sapiens) (P49761 whole entry, looked up): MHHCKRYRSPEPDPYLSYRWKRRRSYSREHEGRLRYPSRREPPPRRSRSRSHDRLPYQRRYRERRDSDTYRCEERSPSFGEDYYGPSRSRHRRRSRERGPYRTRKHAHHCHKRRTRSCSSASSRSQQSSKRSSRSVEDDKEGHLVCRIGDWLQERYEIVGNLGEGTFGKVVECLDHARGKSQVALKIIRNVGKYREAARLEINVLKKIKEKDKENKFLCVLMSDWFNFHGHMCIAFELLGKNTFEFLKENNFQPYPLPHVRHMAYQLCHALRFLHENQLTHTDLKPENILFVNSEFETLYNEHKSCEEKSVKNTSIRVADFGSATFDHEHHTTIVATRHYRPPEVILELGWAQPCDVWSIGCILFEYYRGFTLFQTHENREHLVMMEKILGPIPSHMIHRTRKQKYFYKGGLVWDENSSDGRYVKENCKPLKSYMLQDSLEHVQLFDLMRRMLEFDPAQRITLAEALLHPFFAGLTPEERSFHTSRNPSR
Chain of Dual specificity tyrosine-phosphorylation-regulated kinase 1B (Homo sapiens) (Q9Y463 whole entry, looked up): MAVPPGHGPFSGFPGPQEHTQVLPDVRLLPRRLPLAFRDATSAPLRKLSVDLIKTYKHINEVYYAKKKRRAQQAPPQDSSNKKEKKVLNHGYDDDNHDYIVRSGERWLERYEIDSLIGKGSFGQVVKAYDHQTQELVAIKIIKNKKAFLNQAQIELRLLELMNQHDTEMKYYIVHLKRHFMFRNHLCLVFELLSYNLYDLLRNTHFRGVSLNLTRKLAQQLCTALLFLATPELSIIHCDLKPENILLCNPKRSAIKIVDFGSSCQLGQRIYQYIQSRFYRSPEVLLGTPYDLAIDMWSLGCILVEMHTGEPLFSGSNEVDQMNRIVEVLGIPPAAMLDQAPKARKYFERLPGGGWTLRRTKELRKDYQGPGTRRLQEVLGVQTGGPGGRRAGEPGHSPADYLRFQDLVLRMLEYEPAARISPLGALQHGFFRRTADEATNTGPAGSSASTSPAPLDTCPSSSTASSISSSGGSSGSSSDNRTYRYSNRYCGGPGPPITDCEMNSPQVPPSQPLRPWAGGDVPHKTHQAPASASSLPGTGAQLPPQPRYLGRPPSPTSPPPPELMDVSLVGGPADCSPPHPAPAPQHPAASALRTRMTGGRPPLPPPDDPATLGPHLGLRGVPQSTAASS

SMILES | inhibition [1] [%] | inhibition [2] [%] | inhibition [3] [%] | inhibition [4] [%] | inhibition [5] [%] | inhibition [6] [%] | inhibition [7] [%] | inhibition [8] [%] | inhibition [9] [%] | inhibition [10] [%]
COc1cc2ncn(-c3cc(OCc4ccccc4C(F)(F)F)c(C(=O)N(C)C)s3)c2cc1OC | 0.45 | 0.01 | 0.74 | 0.5 | 0.22 | -0.27 | 2.19 | 0.04 | 1.19 | 0.03
CCn1c(-c2nonc2N)nc2c(C#CC(C)(C)O)ncc(OC3CCNCC3)c21 | 0.2 | 1.61 | -0.11 | 0.14 | 1.34 | 2.3 | 3.89 | 12.3 | 48.9 | 10
Cc1ccc(O)cc1Nc1ccnc2cc(-c3ccccn3)ccc12 | 2.88 | 2.56 | 4.96 | 0.53 | 1.85 | 3.35 | 5.79 | 2.73 | 6.51 | 1.23
CCn1cc(-c2ccnc3[nH]ccc23)c(-c2cccc(NC(=O)Nc3ccc(OCc4ccccc4)cc3)c2)n1 | -1.48 | -3.22 | -2.65 | -1.6 | -0.5 | -0.82 | -4.73 | 2.29 | 3.64 | 1.77
CCN(CC)S(=O)(=O)c1ccc(OC)c(Nc2ncc(-c3ccccc3)o2)c1 | 8.6 | 1.08 | 10.9 | 1.93 | 14.7 | 1.64 | 6.15 | 0.34 | 2.7 | 0.79
c1ccc(-c2nc3n(c2-c2ccc4c(c2)OCO4)CCC3)nc1 | 1.02 | 1.52 | 6.32 | 1.24 | 5.19 | 1.61 | 1.95 | 1.93 | 5.52 | 2.03
CC1=C(C(=O)Nc2cc(Cl)c3[nH]ncc3c2)C(c2ccc(C(F)(F)F)cc2)CC(=O)N1 (stereo not given) | 1.64 | 1.66 | 2.44 | -1.21 | -0.06 | 2.57 | 2.68 | 0.24 | -1.53 | 0.14
CCn1c(-c2nonc2N)nc2ccccc21 | 2.22 | 1.62 | 14.6 | 1.02 | 7.36 | 2.66 | 5.28 | 3.32 | 24 | 3.21
CNC(=O)c1cccc(C#Cc2cncnc2Nc2ccc(OCc3cccc(F)c3)c(Cl)c2)c1 | -0.52 | -0.33 | 1.36 | 0.13 | 1 | 0.97 | 1.82 | 1.09 | 3.8 | 0.4
COc1cc2c(cc1Nc1nc(Nc3ccsc3C(N)=O)c3cc[nH]c3n1)N(C(=O)CN(C)C)CCC2(C)C | 4.74 | 4.97 | 15.5 | 1.64 | 10.2 | 4.55 | 6.57 | 7.63 | 21.1 | 5.85
CCCN(CCS(C)(=O)=O)Cc1ccc(-c2ccc3ncnc(Nc4ccc(OCc5cccc(F)c5)c(Cl)c4)c3c2)o1 | 3.58 | 4.83 | 10.8 | 4.87 | 10.4 | 1.93 | 2.03 | 7.55 | 9.2 | 6.85
CS(=O)(=O)CCNCc1ccc(-c2ccc3ncnc(Nc4ccc(OCc5ccccc5)c(C(F)(F)F)c4)c3c2)o1 | 0.19 | 2.36 | 4.91 | -2.07 | -0.6 | 3.17 | 0.91 | 3.36 | 3.82 | 3.13
COc1cc(/C=N/Nc2ncnc3[nH]ncc23)ccc1O | 13.2 | 12.5 | 45.1 | 6.29 | 31.6 | 7.46 | 44.8 | 9.63 | 41.7 | 7
Fc1cccc(COc2ccc(Nc3ncnc4sc(-c5ccco5)cc34)cc2Cl)c1 | 0.86 | 3.24 | 4.83 | -1.92 | 0.72 | 3.21 | 0.35 | 3.67 | 6.09 | 2.77
COc1ccc(-c2cc3c(N)ncnc3o2)cc1 | 11.4 | 4.26 | 22.7 | 5.2 | 12 | 0.06 | 18.5 | 5.87 | 7.92 | 5.53
CC(=O)Nc1cccc(C#Cc2cncnc2Nc2ccc(OCc3cccc(F)c3)c(Cl)c2)c1 | 0.73 | -0.41 | 1.4 | 0.85 | -0.33 | 3.61 | 1.41 | 2.72 | 5.35 | 1.98
Cc1cccc2c1NC(=O)/C2=N\Nc1ccc(S(N)(=O)=O)cc1 | 3.84 | 1.06 | 5.61 | 0.89 | 1.16 | 2.62 | 3.24 | 3.97 | 8.42 | 3.71
